Like-named read-outs stand apart in the source and are kept apart here. Out of some 13,000 compounds screened, about 3,200 (25%) showed an effect of 50% or more. Some of the results follow.
System: P. falciparum stage V gametocytes
Parameters: BacTiter-Glo ATP luminescence viability of purified stage V gametocytes in 384-well plates, per cent inhibition versus DMSO
Settings: 48 h, 5 µM, inhibitor

SMILES	% Inhibition [%]	% Inhibition (% Inhibition) [%]
O=C(/C=C/c1ccc(Cl)c(Cl)c1)NCCCCCCN1CCCN(C(=O)Nc2ccc(Cl)c(Cl)c2)CC1 [TCMDC-135933]	52.33	
c1ccc2c(C3CCN(CCCCOc4ccc5c(c4)CCN(CC4CC4)CC5)CC3)c[nH]c2c1 [TCMDC-136244]	103.6	
Cc1cccc2nc(-c3ccc(-c4ccc(NC(=O)Nc5ccc(Cl)cc5)cc4)s3)[nH]c12 [TCMDC-133176]	-22.37	
CC(C)Cn1c(Sc2ccc(C#N)c([N+](=O)[O-])c2)nnc1-c1ccccc1 [TCMDC-141918]	17.88	
COCCN1CCN(Cc2ccc(-c3ccc(-c4nc5c(C)cccc5[nH]4)s3)cc2)CC1 [TCMDC-133021]	2.979	
O=C(/C=C/c1ccc(Cl)c(Cl)c1)NCCCCCN1CCCN(C(=O)Nc2ccc(F)c(Cl)c2)CC1 [TCMDC-135755]	-45.85	
O=[N+]([O-])c1cccc(CNCC2CCN(Cc3ccc(O)cc3)CC2)c1 [TCMDC-141212]	5.704	
Oc1ccc(CN2CCN(CCOC(c3ccc(F)cc3)c3ccc(F)cc3)CC2)cc1Cl [TCMDC-135691]	8.088	
CN(C)Cc1cccc(-c2ccc(NC(=O)c3ccc4c(=O)n(Cc5cnn(C)c5)cnc4c3)cc2)c1 [TCMDC-132370]	-68.25	
Cc1nn(CC(C)C)c2sc(C(=O)Nc3nc(-c4ccccn4)cs3)cc12 [TCMDC-125461]	62.82	
O=C(Nc1ccc(C(=O)N2CCN(CCN3CCN(c4cccc(C(F)(F)F)c4)CC3)CC2)cc1)c1cc(Cl)cc(Cl)c1 [TCMDC-138146]	-60.88	
COc1ccc2nccc([C@@H](O)CN3CCC(NC(=O)C(c4cc5ccccc5o4)N4CCN(C(c5ccccc5)c5ccccc5)CC4)CC3)c2c1 (stereo partly shown) [TCMDC-140990]	16.51	
Cc1nnsc1C(=O)Nc1ccc(-c2ccc(-c3nc4ccccc4[nH]3)s2)cc1 [TCMDC-137077]	0.7938	
COc1ccc(-c2cc(C(=O)N[C@@H](Cc3ccccc3)C(=O)NCCN3CCCCC3)ccc2O)cc1 [TCMDC-140804]	32.57	
Cn1nc(-c2ccc(S(=O)(=O)N3CCC(CN4CCC(c5c[nH]c6ccccc56)CC4)CC3)s2)cc1C(F)(F)F [TCMDC-140171]	114.8	
C[C@H](NC(=O)[C@H](CCCCNC(=O)OC(C)(C)C)NC(=O)OC(C)(C)c1ccc(-c2ccccc2)cc1)C(=O)OCc1ccccc1 [TCMDC-131396]	15.4	
CC(=O)N1N=C(c2[nH]c3ccc(Br)cc3c2C)OC1c1ccccc1 (stereo not drawn) [TCMDC-124752]	9.307	
COc1ccc(CCNc2nc(NCc3ccccc3)c3cc(OC)c(OC)cc3n2)cc1OC [TCMDC-132017]	95.97	
Cc1cccc2[nH]c(C3CCN(CC4CCN(C(=O)/C=C/c5ccc(Cl)c(Cl)c5)CC4)CC3)nc12 [TCMDC-140146]	-0.3523	
Cc1cc(-c2nc3cncc(-c4cccc(CN5CCCC5Cc5cccnc5)c4)c3n2C)nn1C (stereo not drawn) [TCMDC-135046]	-7.326	
CN1CCCN(Cc2ccc(-c3cccc(NC(=O)c4cccc(C#N)c4)c3)cc2)CC1 [TCMDC-132648]	64.68	
CCCCCCN1CCN(Cc2cccc(NC(=O)c3cccc(OCC)c3)c2)CC1 [TCMDC-134614]	-30.42	
COc1ccc(CC(=O)NC2CCN(c3ccnc4cc(Cl)ccc34)C2)cc1 (stereo not drawn) [TCMDC-133665]	-28.04	
O=C(O)C(F)(F)F.OCCN1CCN(Cc2cccc(-c3ccc(-c4nc5cc(C(F)(F)F)ccc5[nH]4)s3)c2)CC1 [TCMDC-133028]	0.1652	

SMILES	% Inhibition [%]	% Inhibition (% Inhibition) [%]
O=c1cc(-c2cccc(C(F)(F)F)c2)nc(Nc2ccc(Cl)c(Cl)c2)[nH]1 [TCMDC-132206]	43.99	
Cc1nc(Nc2ccc(F)cc2)nc(N2CCc3ccccc3[C@@H]2C)c1C [TCMDC-141073]	-42.65	
FC(F)(F)c1ccc2[nH]c(-c3ccc(-c4cccc(CNCC5CCCO5)c4)cc3)nc2c1.O=C(O)C(F)(F)F (stereo not shown) [TCMDC-133095]	-18.46	
O=C(Nc1cccc(CN2CCCN(Cc3ncc[nH]3)CC2)c1)c1ccc(-c2ccccc2)cc1 [TCMDC-141849]	12.11	
COc1cc(C2=NN(S(=O)(=O)c3c(Cl)cc(Cl)cc3Cl)CCCC2)ccc1Cl [TCMDC-136212]	-48.52	
Cc1[nH]c(C)c(-c2ccc(Oc3ccc(O)cc3)cc2)c(=O)c1Cl [TCMDC-136135]	-17.77	
Cc1[nH]c(C)c(C(F)(F)F)c(=O)c1-c1ccc(Oc2ccc(OC(F)(F)F)cc2)cc1 [TCMDC-135444]	33.82	
CCN1CCCC(Nc2ccnc3cc4ccccc4cc23)C1 (stereo not shown) [TCMDC-123499]	94.14	
CC(C)N1CCN(C(=O)c2ccc(CNCCCN3CCN(c4ccccc4C(F)(F)F)CC3)s2)CC1 [TCMDC-136704]	40.48	
COCCOc1ccc(Nc2nccc(-c3c(-c4cccc(NC(=O)c5c(F)cccc5F)c4)nn4ccccc34)n2)cc1F [TCMDC-135995]	27.09	
Oc1c(Cl)cc(Nc2nccc(Nc3ccc(Oc4ccccc4)cc3)n2)cc1Cl [TCMDC-138588]	-66	
CCc1ccccc1-c1csc(C(=O)NCC2CCN(Cc3ccc(C(C)(C)C)cc3)C2)c1 (stereo not shown) [TCMDC-134448]	91.94	
COc1ccc(-n2ccnc2SCC(=O)Nc2cc(Cl)ccc2OC)c(OC)c1 [TCMDC-125135]	-9.787	
COc1cc(C(F)(F)F)nc2c(CNCCCNc3cc(=O)c4ccccc4[nH]3)scc12 [TCMDC-141145]	-12.37	
CC(C)N(CCOc1ccc2c(c1)N(C(=O)Nc1cc(Br)cc(C(F)(F)F)c1)CC2)C(C)C [TCMDC-140250]	-0.9347	
Cc1ccc(NS(=O)(=O)c2ccc(-c3ccccc3)cc2)c(Cn2cnc(N3CCCNCC3)cc2=O)c1 [TCMDC-133150]	3.416	
CC(=O)Oc1c(C2CCN(CCCCNC(=O)c3ccc(-c4ccc(C#N)cc4)cc3)CC2)ccc2c1CCCC2 [TCMDC-138650]	-28.73	
O=C(N[C@H]1CCN(Cc2ccc(OCCN3CCNCC3)c3ccccc23)C1)c1ccc(Cl)c(Cl)c1 [TCMDC-140269]	83.44	
Nc1nc(N)c2c3c(ccc2n1)CCC3 [TCMDC-137720]	-10.07	
Cc1cc(N2CCC(NS(=O)(=O)c3cccc4cccnc34)CC2)nc(Nc2cccc(C#N)c2)n1 [TCMDC-134212]	-0.7992	
COc1ccc(NC(=O)[C@H](CC(C)C)Nc2cc(C)nc(NCCOc3ccccc3)n2)cc1 [TCMDC-134760]	36.25	
Cc1nc(SCC(=O)N2CCCC2=O)c2c(C)c(C)sc2n1 [TCMDC-123558]	5.306	
OC(CN1CCN(C2CCCCC2)CC1)Cn1c2ccccc2c2cc(Br)ccc21 (stereo not drawn) [TCMDC-124167]	-21.87	
C=CCN(c1ccc(OC)cc1)S(=O)(=O)c1ccc(Cl)c(C(=O)Nc2cccc(C#N)c2)c1 [TCMDC-123716]	-20.14	

SMILES	% Inhibition [%]	% Inhibition (% Inhibition) [%]
CC(=O)Nc1cccc(C(=O)Nc2nc3ccc(-c4cc(=O)[nH]c(Nc5ccccc5Cl)n4)cc3[nH]2)c1 [TCMDC-135793]	-20.56	
Nc1nc(N)c2c3c(cnc2n1)CCCC3 [TCMDC-137925]	38.2	
NC(Cc1cccc(I)c1)C(=O)NCC1CCCO1 (stereo not drawn) [TCMDC-141273]	-21.09	
COc1cc(CC2c3cc(O)c(Cl)cc3CCN2C)c(OC)cc1C (stereo not drawn) [TCMDC-137434]	71.2	
O=[N+]([O-])c1ccc(-n2nc(-c3cccnc3)n(Cc3ccco3)c2=S)c(Cl)c1 [TCMDC-135132]	83.46	
Cc1sc2ccc(Cl)cc2c1S(=O)(=O)Nc1ccc2nccc(N3CC(C)NC(C)C3)c2c1 (stereo not drawn) [TCMDC-139550]	20.27	
O=C(Nc1cccc(OC2CCN(Cc3ccsc3)CC2)c1)c1ccc(C(F)(F)F)cc1 [TCMDC-133737]	-11.34	
Cc1cccc2nc(-c3ccc(-c4cccc(CNCC5CCCO5)c4)s3)[nH]c12.O=C(O)C(F)(F)F (stereo not shown) [TCMDC-133094]	10.18	
CCCCCCCN(CCCCCCC)CCNc1cc(C)nc2ccccc12 [TCMDC-137555]	59.52	
CN(C)CCCn1c(N)c(-c2nc3ccccc3[nH]2)c2nc(C#N)c(C#N)nc21 [TCMDC-123729]	113.1	
CCOc1cc(CC)ccc1C1CCN(CCCCNC(=O)c2ccc(NC(=O)c3ccc(C#N)cc3)cc2)CC1 [TCMDC-138662]	87.14	
CCCCc1ccc(NC(=O)Nc2cccc(CCNCc3ccccc3)c2)cc1 [TCMDC-141911]	-36.83	
CC(CCCCOCCc1ccccc1)NCC(O)c1cc(Cl)c(N)c(Cl)c1 (stereo not drawn) [TCMDC-132072]	16.2	
CCN(CC)CCN1C(=O)c2oc3ccc(F)cc3c(=O)c2C1c1cccc(Cl)c1 (stereo not drawn) [TCMDC-124911]	13.72	
CC1CCCCC1N(C)C1CCN(CCCNC(=O)C=Cc2ccccc2Cl)CC1 (stereo not drawn) [TCMDC-124442]	1.29	
NC1=NC(c2ccccc2)(c2cccc(O)c2)C(=O)N1CCCc1ccccc1 (stereo not shown) [TCMDC-132351]		-3.76
O=C(Nc1nc2cc(S(=O)(=O)NCCCN3CCOCC3)ccc2n1CCCn1ccnc1)c1ccc(Cl)cc1 [TCMDC-141624]	31.25	
CC(NC(=O)c1ccc(O)c(-c2ccc(Cl)c(Cl)c2)c1)C(=O)NC1CCCCC1 (stereo not shown) [TCMDC-140823]	42.42	
CC1CN(C(=O)c2sc3ccccc3c2Cl)CC(C)O1 (stereo not drawn) [TCMDC-125225]	2.721	
COc1ccc2nccc(N3CCC(CCNCc4ccc5c(n4)NC(=O)CO5)CC3)c2n1 [TCMDC-141943]	5.733	
Cc1ccc(Nc2nc(N)c3ccccc3n2)cc1.Cl [TCMDC-123638]	30.09	
CN1CCC(N2CCC(Oc3cccc(C(=O)NCCCC4CCCC4)c3)CC2)CC1 [TCMDC-124677]	58.06	

— paper PMC4552634, “A New Set of Chemical Starting Points with Plasmodium falciparum Transmission-Blocking Potential for Antimalarial Drug Discovery” (PLoS ONE, 2015)
